# Measured values reported in ChEMBL document CHEMBL3988442, “University of Dundee, Small-Polar-MMV Screening Library” (2021).
# In all, about 48,000 compounds went through this assay and about 13,000 (27%) showed an effect of 50% or more. This is one part of the list.
# Tested on: Wolbachia pipientis
# Test: Anti-Wolbachia Cell-Based Screen
# Format: functional
# Parameters: scale not given: in the data most compounds retested in dose-response had high values
# Details: 5 µM
row,SMILES,Percent Effect
1,COCC(C)NS(=O)(=O)c1ccc(Br)cn1 (stereo unspecified),-13.48%
2,CCC(=O)N1CCc2[nH]cnc2C12CCN(C(=O)CCS(C)(=O)=O)CC2,-8.696%
3,c1ccc(OCCCN2CCN(c3ccc4nncn4n3)CC2)cc1,7.239%
4,Cc1nc(CNCc2cccnc2Oc2ccc(C)c(F)c2F)c[nH]1,-6.11%
5,Cc1ccc(S(=O)(=O)N(C)Cc2nccs2)cc1N(C)C,7.403%
6,CCn1cc(CN2CCC(CNC(C)=O)CC2)cc1C#N,3.567%
7,CCS(=O)(=O)N1CC[C@@H]2[C@H](CC1)N(CC(C)C)CCS2(=O)=O.O=C(O)C(F)(F)F,-5.407%
8,Cc1csc(C(C#N)C(=O)Nc2ccccc2)n1 (stereo unspecified),-10.65%
9,Cc1nc(C)n(C2CCCN(C(=O)c3cn4c(C)cccc4n3)C2)n1 (stereo unspecified),8.927%
10,CCC(=O)N1CCC2(CC1)c1nc[nH]c1CCN2S(C)(=O)=O,-5.847%
11,O=C(c1cnc2[nH]c(=O)[nH]c(=O)c2c1)N1CCCC1C1CCCCC1 (stereo unspecified),5.907%
12,Cc1nc(N)cc(C2CCN2CCC(N)=O)n1 (stereo unspecified),67.17%
13,CCSCc1ccc(C(=O)N2CCCN(CC(N)=O)CC2)cc1,111.3%
14,Cc1cnc(NC(=O)N2CCC(N3CCCCC3=O)CC2)s1,0.5285%
15,Cc1nc(C)n(CC2CCCN2c2ncnc3c2CCC3)n1 (stereo unspecified),-5.699%
16,N#CCCN(Cc1ccccn1)C(=O)Nc1cccnc1,-3.639%
17,CN1C(=O)CO[C@H](c2ccc(NC(=O)NC(C)(C)C)cc2)[C@H]1CO,-13.32%
18,CC(=O)c1cccc(OCCCC(=O)N(C)Cc2ccccn2)c1,14.18%
19,Cc1cc(C)c(CNC(=O)NCc2ccc3c(c2)CCC3)c(=O)[nH]1,-7.046%
20,Cc1noc(CN2CCN(CCO)CC2)n1,-2.451%
21,Cc1cc(N[C@H]2CCCC[C@@H]2O)n2nccc2n1,-46.39%
22,CC(C)c1nc(-c2cc(C(=O)NCCN(C)C)c3ccccn23)cs1.O=C(O)C(F)(F)F,-4.099%
23,Cn1ccnc1CN1C(=O)CO[C@H]2CN(Cc3ccccc3O)C[C@H]21,-13.53%
24,CCOC1COC2(CCN(Cc3cccnc3OC)CC2)C1.O=C(O)C(F)(F)F.O=C(O)C(F)(F)F (stereo unspecified),97.13%
25,COc1cc(N2CCc3ncnc(-c4ccoc4)c3CC2)ncn1,-1.629%
26,Cc1csc([C@@H]2C[C@@H]3CCN(C(=O)c4cnccn4)C[C@H]3O2)n1,-0.1445%

row,SMILES,Percent Effect
1,Cc1nc(CN2CCCN(CC(=O)N(C)C(C)(C)C#N)CC2)no1,10.3%
2,COc1cccc(CNC(=O)NC2(c3nc(C)no3)CCCCC2)c1,-3.756%
3,COc1nc2c(cc1C(=O)NCc1noc(-c3ccco3)n1)CCC2,-22.9%
4,Cc1[nH]c(=O)sc1S(=O)(=O)N1CCCC1C(=O)NC1CC1 (stereo unspecified),0.9374%
5,CC(=O)N1N=C(c2ccccc2)OC1C(=O)NCCC1=CCCCC1 (stereo unspecified),-1.689%
6,N#Cc1ccc(C(=O)N2C[C@@H](CN3CCCC3)C[C@H](CO)C2)cc1,5.863%
7,COc1ccc(N2CCC(NCc3csc(C(C)C)n3)CC2)cc1,-0.6873%
8,O=C(c1ccccc1-n1cccn1)N1CCCN(c2cccnn2)CC1,-6.198%
9,CCc1nc(NC2CCCN(C(=O)c3cccs3)C2)c2cnn(C)c2n1 (stereo unspecified),96.59%
10,CC1(c2ccccc2)CCC(=O)N(CC2(N3CCOCC3)CCCC2)C1 (stereo unspecified),-0.1352%
11,CC(C)c1nc(C2CCCN(c3nccc(N4CCCC4)n3)C2)no1 (stereo unspecified),-3.198%
12,COCCN1CCOCC12CCN(c1ccc(C#N)cc1)CC2.O=C(O)C(F)(F)F,1.624%
13,CC(=O)N1CCC(NC(=O)CN2CCCc3c(F)ccc(C)c32)CC1,96.3%
14,Cc1cc(C)n(CC2CCCN2C(=O)c2cnn(C)c2C2CC2)n1 (stereo unspecified),-2.201%
15,C1CN(CC2CCOCC2)Cc2c(CN3CCOCC3)nnn2C1,2.088%
16,COCC1CCN(S(=O)(=O)N2C[C@@H](C)[C@](O)(C3CC3)C2)CC1,-6.27%
17,O=S(=O)(NCCc1c[nH]c2cc(F)ccc12)C1CCOC1 (stereo unspecified),22.23%
18,COc1ccc(SC(C)C(=O)N2CCC(C(=O)N3CCCC3)CC2)cc1 (stereo unspecified),-0.009577%
19,CO[C@H]1CCN(Cc2c(C)noc2C)[C@@H]2CN(Cc3ccncc3)C[C@H]12.O=C(O)C(F)(F)F.O=C(O)C(F)(F)F.O=C(O)C(F)(F)F,106.3%
20,Cc1cc(C(=O)NCc2cccs2)c2c(C3CCCN3)noc2n1 (stereo unspecified),99.02%
21,COCC1c2c(cnn2CC2CC2)CCN1Cc1ccsc1.O=C(O)C(F)(F)F.O=C(O)C(F)(F)F (stereo unspecified),107.6%
22,CSCc1noc(CN2CCC3(CC2)CC(=O)N(CC=C(C)C)C3)n1,10.72%
23,Cc1cc(CNC(=O)c2cnoc2C)c(C)o1,146.4%
24,CC(C)c1nccn1C1CCCN(C(=O)c2ccc3[nH]cnc3c2)C1 (stereo unspecified),-5.197%
25,c1ccc(CCCN2CC[C@H](c3nnc(-c4ccccc4)o3)C2)cc1,-1.621%
26,Cc1cc(N2CCCN(c3nc(C)nc(C)c3C)CC2)ccn1,23.81%

row,SMILES,Percent Effect
1,N#Cc1cccc(N2CCCC3(C2)CN(c2ncccn2)CCO3)n1.O=C(O)C(F)(F)F (stereo unspecified),-0.7909%
2,Cc1cc(Nc2ccc3c(c2)CC(=O)N3)nc(C2CC2)n1,-4.534%
3,CCN1CCC2(CC1)c1nc[nH]c1CCN2S(C)(=O)=O,-21.15%
4,CC(C)(C)c1ncc(C(=O)N2CCC(N3CCSCC3)CC2)c(O)n1,-20.12%
5,CC(C)c1nc(S(=O)(=O)N(C)c2cc(F)ccc2F)c[nH]1,7.665%
6,COc1c(F)cc(NCC(=O)NC(C)(C#N)C2CC2)cc1F (stereo unspecified),-10.88%
7,CC(=O)N1CCCCC1c1nc2c(c(N3CCCCC3)n1)CN(C)CC2 (stereo unspecified),-9.745%
8,O=C(O)C(F)(F)F.O=C(O)C(F)(F)F.c1cncc(-c2ccc3c(c2)CCC32CCN(Cc3ccco3)CC2)c1,99.06%
9,COc1ccccc1CCNC(=O)NC(C)COCC(F)(F)F (stereo unspecified),-18.36%
10,O=C(O)C(F)(F)F.O=S(=O)(C1CC1)N1CCn2cc(CNc3ccccn3)nc2C1,-1.604%
11,CCC(=O)c1ccc(OCC(=O)NC(C)Cc2cc(C)n[nH]2)cc1 (stereo unspecified),-9.204%
12,COCCN1CCN(S(=O)(=O)c2ccccc2)Cc2cccnc21.O=C(O)C(F)(F)F,100.4%
13,O=C(CCCOc1ccc(F)cc1)N1CCCC(n2cccn2)C1 (stereo unspecified),-3.272%
14,CCN(CC)CCNC(=O)CCc1c(C)nn(-c2ccc(Cl)cc2)c1C,108.7%
15,COc1cc(NC(=O)C2CC(=O)N(c3cccc(F)c3)C2)ncn1 (stereo unspecified),-6.208%
16,CCN1C(=O)C2(CCCCC2)NC1c1cc(C#N)n(C)c1C (stereo unspecified),8.458%
17,Cc1nc(N(C)C)nc(C)c1NS(=O)(=O)c1ccc(OC(F)(F)F)cc1,120.1%
18,N#Cc1ccccc1CN1CCCC(c2nccn2CC2CC2)C1 (stereo unspecified),7.864%
19,CN(C)[C@@H]1CN(Cc2cccnc2)C[C@H]1c1cn(C)c2ccccc12.Cl,79.34%
20,CCc1ncc2c(n1)CN(CCCOc1ccc(C#N)cc1)CC2,-6.685%
21,O=C(O)c1ccc2[nH]cc(CN3CCCC3)c2c1,2.363%
22,COc1ccc(CNc2nc(C3CC3)no2)cc1OC,-4.91%
23,c1cn(Cc2nnc(C3CCN(C4CCOCC4)CC3)n2C2CC2)cn1,2.986%
24,CCN1CCN(S(=O)(=O)N2CCCCCC2)[C@H]2CS(=O)(=O)C[C@H]21,2.124%
25,O=C(CC1CCCO1)NCc1ccccc1Cn1cncn1 (stereo unspecified),0.9316%
26,O=C(CC1CCC2(CC1)CCN(Cc1nccs1)CC2)N1CC=CC1,106.8%

row,SMILES,Percent Effect
1,Cc1nc(-c2ccccc2C(=O)O)cc(C2CCN(C(C)C)C2)n1 (stereo unspecified),107.2%
2,Cc1ccc(F)c2c1CCCN2Cc1cc(=O)n(C)c(=O)n1C,107.3%
3,Cc1ccc(N2CCO[C@H]3CN(C(=O)c4cccc(C)n4)C[C@H]32)nn1,104.4%
4,COc1c(C)cnc(CN2CCCCC2Cn2nc(C)nc2C)c1C (stereo unspecified),6.225%
5,CN1CCCC(c2nc3c([nH]2)CC(C)(C)CNC3=O)C1 (stereo unspecified),-16.77%
6,Cc1nc(N2CC[C@@H](NC(=O)c3cnccn3)[C@H](O)C2)c2ccsc2n1,4.294%
7,O=C(c1cccnc1O)N1CCCN(c2cccnn2)CC1,-5.126%
8,CS(=O)(=O)c1ccccc1N[C@@H]1c2ccccc2C[C@@H]1O,-8.17%
9,CCn1ncc2c1C(COC)N(C(=O)c1ccsc1)CC2.O=C(O)C(F)(F)F (stereo unspecified),90.11%
10,CCOCC1CN(C(=O)N2CCCC2)Cc2cnn(C)c21 (stereo unspecified),85.37%
11,C[C@]1(O)CN(CC(=O)N2CCCC2)CC[C@@H]1Oc1cccc(F)c1,121.7%
12,CSCC(=O)N(C)Cc1noc(-c2ccccc2)n1,108.1%
13,CN1CCN(Cc2ccncc2)C(=O)C12CCN(Cc1ccsc1)CC2.O=C(O)C(F)(F)F.O=C(O)C(F)(F)F.O=C(O)C(F)(F)F,58.8%
14,CCc1nc(CCNC(=O)C2CC2)sc1C,-12.51%
15,Cc1ccc2oc(CNC(C)c3nnc4n3CCCC4)cc2c1 (stereo unspecified),-13.95%
16,Cc1nc[nH]c1CN(Cc1ccccc1F)C1CC(C)(C)NC(C)(C)C1.O=C(O)CC(O)(CC(=O)O)C(=O)O,111.6%
17,CCC(CC)c1cc(CNC(=O)N2CCC(CO)CC2)on1,3.231%
18,COCCN1CCO[C@@H]2CN(Cc3sccc3C)C[C@@H]2C1.O=C(O)C(F)(F)F.O=C(O)C(F)(F)F,-3.44%
19,O=C(C1CCCO1)N1CCCn2c(nnc2Cn2cccc2)C1 (stereo unspecified),-19.79%
20,O=S1(=O)NCC2(CCCN(Cc3cccnc3)C2)Oc2ncccc21 (stereo unspecified),131.9%
21,CCC(C(=O)NCc1cccnc1)N(c1cccc(C)c1)S(C)(=O)=O (stereo unspecified),-6.23%
22,CCCc1nc(C(=O)N2CCn3nc(C(=O)OC)cc3C2)cs1,111.4%
23,COc1cc(C(=O)Nc2nc(C)no2)ccc1C,-1.332%
